We go through 82 molecules from PubChem BioAssay AID1259421 (Broad Institute, 2018).

The structures appear in SMILES notation. Several values for one entry are separate records, joined by “and”; a condition that tells them apart may be missing. Equal entries are not always repeated. Hit rate of the full screen: of about 6,400 compounds, about 610 (9.5%) were called active. This is one part of a sample in which actives are shown more often than they occur. Cut-off read from the data, not from the text of the source: active = activity change below about -70%; inconclusive = no clear call, values can overlap the other calls; inactive = above that. The source holds several records for some structures; these can differ, active in one and inactive in another.

A short description of the test: T. gondii ME49Luc in HeLa cells, luciferase assay, 72 h, no IFN-y (AID 1259421). As to conditions: stronger effect = lower value, concentration not given here.
`CC1(C)O[C@@H]2CC3C4CCC5=CC(=O)C=C[C@]5(C)C4[C@@H](O)C[C@]3(C)[C@]2(C(=O)CO)O1` (some centres not stated): the activity change, negative = inhibition was 0.966% (inactive).

As for `Oc1ccccc1-c1nnco1`, the activity change, negative = inhibition is 11.7% (inactive). For `CCNC(=O)C1OC(n2cnc3c(N)nc(NCCc4ccc(CCC(=O)O)cc4)nc32)C(O)C1O` (configuration not stated), the activity change, negative = inhibition is 1.12% (inactive). `Nc1nc(-c2ccccc2)c(Br)c(=O)[nH]1`: the activity change, negative = inhibition was 3.15% (inactive).

For `COc1ccc(CCCOC(Cn2ccnc2)c2ccc(OC)cc2)cc1` (configuration not stated), the activity change, negative = inhibition is -72.3% (active).

`Cc1cccc(-c2[nH]c(C(C)(C)C)nc2-c2ccc3nccnc3c2)n1`: the activity change, negative = inhibition was -81% (active). Next, `O=C(N[C@H]1CCN(C(=O)c2cc(C(F)(F)F)cc(C(F)(F)F)c2)[C@H](Cc2ccc(Cl)cc2)C1)c1ccnc2ccccc12`: 25.3% (inactive); `c1ccc(-c2n[nH]c3c2oc2ccccc23)cc1`: 129% (inactive) and 2.12% (inactive); `CCCCCCCCCCCCCCCCCC(=O)OCC(O)CO` (configuration not stated): 5.64% (inactive).

With `COc1ccc2c(c1)CCC1C2CC[C@@]2(C)C1CC[C@@H]2O` (some centres not stated), the activity change, negative = inhibition is -9.49% (inactive).

Regarding `O=C(CCCc1ccc(-c2ccccc2F)cc1)Nc1ccc(O)cc1`, the activity change, negative = inhibition is -67.6% (inactive) and -60.5% (inactive). Consider `CC1(C)S[C@H]2[C@@H](NC(=O)[C@@H](NC(=O)N3CCN(S(C)(=O)=O)C3=O)c3ccccc3)C(=O)N2[C@@H]1C(=O)O`, for which the activity change, negative = inhibition is 5.45% (inactive). Next, `CC1(C)O[C@@H]2CC3C4CCC5=CC(=O)C=C[C@]5(C)[C@@]4(F)[C@@H](O)C[C@]3(C)[C@]2(C(=O)CO)O1` (some centres not stated): -0.643% (inactive); `CC1CCC(C(=O)N(c2cc(C#CC(C)(C)C)sc2C(=O)O)C2CCC(O)CC2)CC1` (configuration not stated): 16.2% (inactive); `Clc1ccc(CCCOCCCN2CCCCC2)cc1`: 2.37% (inactive).

Take `CCc1cc2c(cc1N1CCC(N3CCOCC3)CC1)C(C)(C)c1[nH]c3cc(C#N)ccc3c1C2=O`: the activity change, negative = inhibition is 16.2% (inactive). `C=CC(=O)Nc1cc(Nc2nccc(-c3cn(C)c4ccccc34)n2)c(OC)cc1N(C)CCN(C)C`: the activity change, negative = inhibition was -63.1% (inactive). As for `O=C1NC(=O)c2cc(Nc3ccccc3)c(Nc3ccccc3)cc21`, the activity change, negative = inhibition is 7.82% (inactive). As to `Cc1cc(C)c2c(c1)[C@@H](N(Cc1cc(C(F)(F)F)cc(C(F)(F)F)c1)c1nnn(C)n1)CCCN2CC1CCC(C(=O)O)CC1` (some centres not stated), the activity change, negative = inhibition was -80.5% (active).

Take `COc1cc(Nc2ncc(F)c(Nc3ccc4c(n3)NC(=O)C(C)(C)O4)n2)cc(OC)c1OC`: the activity change, negative = inhibition was -51.7% (inactive) and -21% (inactive). As to `CC(C)c1nc(N(C)S(C)(=O)=O)nc(-c2ccc(F)cc2)c1/C=C/[C@@H](O)C[C@@H](O)CC(=O)O`, the activity change, negative = inhibition is 15.1% (inactive) and -35.2% (inactive). For `C[C@@H](NCCc1ccc(O)cc1)[C@@H](O)c1ccc(O)cc1`, the activity change, negative = inhibition is 24.4% (inactive).

Consider `COc1ccc(-c2oc3cc(OC)c(OC)c(OC)c3c(=O)c2OC)cc1`, for which the activity change, negative = inhibition is -3.53% (inactive).

For the molecule `Cc1ccc(/C(=C/CN2CCCC2)c2ccccn2)cc1`, the activity change, negative = inhibition is -1.47% (inactive). As for `O=Cc1ccc(CO)o1`, the activity change, negative = inhibition is 3.95% (inactive). On to `C[C@]12CCC3c4ccc(OS(=O)(=O)O)cc4CCC3C1CC[C@H]2O` (some centres not stated), for which the activity change, negative = inhibition is -7.66% (inactive). Next, `COc1cc([C@@H]2c3cc4c(cc3C(O[C@@H]3O[C@@H]5CO[C@@H](c6cccs6)OC5[C@H](O)[C@H]3O)C3COC(=O)[C@@H]32)OCO4)cc(OC)c1O` (some centres not stated): -79.4% (active).

In the case of `C[C@H](/C=C/[C@H](C)C(C)(C)O)[C@H]1CC[C@H]2/C(=C/C=C3C[C@@H](O)C[C@H](O)C3)CCC[C@]12C`, the activity change, negative = inhibition was 20.9% (inactive). For the molecule `CC(C)(C)N1CCC(c2ccccc2)(c2ccccc2)CC1`, the activity change, negative = inhibition is 14.2% (inactive). Next, `CS(=O)(=O)c1cccc(CNc2nc(Nc3ccc4c(c3)CCC(=O)N4)ncc2C(F)(F)F)c1`: -29.4% (inactive). With `CCCCCC/C=C\CCCCCCCc1cccc(O)c1C(=O)O`, the activity change, negative = inhibition was 6.32% (inactive). In the case of `CCCCCCCCCCCCCCCCCCCCCCCCC(=O)O`, the activity change, negative = inhibition was 11.5% (inactive). Next, `COc1cc(Br)c(S(=O)(=O)Nc2ccc(Cl)c(O[C@@H]3CCN(C)C3)c2)cc1OC`: 5.97% (inactive); `CCCC[C@@H](CC)COC(=O)C(C#N)=C(c1ccccc1)c1ccccc1`: -53.6% (inactive). With `Cn1cnnc1Sc1c([N+](=O)[O-])ncn1C`, the activity change, negative = inhibition is 23.4% (inactive) and 9.93% (inactive).

As to `COc1cc(OC)c2c(=O)cc(-c3ccccc3)oc2c1`, the activity change, negative = inhibition is 147% (inactive). Next, `CCC(=O)O[C@]1(C(=O)CO)CC[C@H]2[C@@H]3CCC4=CC(=O)CC[C@]4(C)[C@H]3CC[C@@]21C`: -9.17% (inactive). Consider `CS(=O)(=O)CCNCc1nc(-c2ccc3ncnc(Nc4ccc(OCc5cccc(F)c5)c(Cl)c4)c3c2)cs1`, for which the activity change, negative = inhibition was -30.2% (inactive) and 30.3% (inactive). Next, `CC1=C(C(=O)O)N2C(=O)[C@@H](NC(=O)C(N)c3ccc(O)cc3)[C@H]2SC1` (some centres not stated): 4.06% (inactive); `CCCCn1c(=O)c2[nH]c(C34CC5CC(CC3C5)C4)nc2n(CCCO)c1=O`: 12% (inactive) and -13.1% (inactive). Turning to `COc1ccc2cc1Oc1cc3c(cc1OC)CC[N+](C)(C)[C@H]3Cc1ccc(cc1)Oc1c(OC)c(OC)cc3c1[C@@H](C2)[N+](C)(C)CC3`, the activity change, negative = inhibition was 18.6% (inactive). Next, `NCCNS(=O)(=O)c1cccc2c(Cl)cccc12`: -0.625% (inactive); `O=C(O)c1cc(Oc2ccc([N+](=O)[O-])cc2)cc(Oc2ccc([N+](=O)[O-])cc2)c1`: 4.54% (inactive) and 5.04% (inactive); `COc1c(O)cc2oc3cc(O)c(CC=C(C)C)c(O)c3c(=O)c2c1CC=C(C)C`: -80.8% (active). Next, `O=C(O)c1cc(N(Cc2ccccc2O)Cc2ccccc2O)ccc1O`: 2.11% (inactive). Next, `CCCCCCCCCCCCCCCCn1cc[n+](Cc2ccccc2)c1C`: -85.6% (active). Take `O=C(O)c1ccc(N2C(=O)/C(=C/c3ccc(-c4ccc([N+](=O)[O-])cc4)o3)C=C2c2ccccc2)cc1`: the activity change, negative = inhibition was 14.9% (inactive). For `CO[C@H]1C=CO[C@@]2(C)Oc3c(C)c(O)c4c(O)c(c(/C=N/N5CCN(C6CCCC6)CC5)c(O)c4c3C2=O)NC(=O)/C(C)=C\C=C[C@H](C)[C@H](O)[C@@H](C)[C@@H](O)[C@@H](C)[C@H](OC(C)=O)[C@@H]1C`, the activity change, negative = inhibition is -5.33% (inactive). With `CCN(CC)CCCCC(NC(=O)c1ccc([N+](=O)[O-])cc1)c1ccccc1` (configuration not stated), the activity change, negative = inhibition is 34.1% (inactive). With `CS(=O)(=O)c1ccc(-c2cc(Br)sc2-c2ccc(F)cc2)cc1`, the activity change, negative = inhibition is 22.9% (inactive) and 24.6% (inactive). For the molecule `O=c1cc(-c2ccc(O)cc2)oc2cc(O[C@@H]3O[C@H](CO)[C@@H](O)[C@H](O)[C@H]3O[C@@H]3OC[C@](O)(CO)[C@H]3O)cc(O)c12`, the activity change, negative = inhibition was -2.43% (inactive). For the molecule `C=CCN1CCCC1CNC(=O)c1cc2[nH]nnc2cc1OC` (configuration not stated), the activity change, negative = inhibition is 3.75% (inactive). Turning to `CNC(=O)c1nn(C)c2c1C(C)(C)Cc1cnc(Nc3ccc(N4CCN(C)CC4)cc3)nc1-2`, the activity change, negative = inhibition was -73.5% (active). In the case of `CCN(CCO)CCCOc1ccc2c(Nc3cc(CC(=O)Nc4cccc(F)c4)[nH]n3)ncnc2c1`, the activity change, negative = inhibition was 18.9% (inactive). With `CS(=O)(=O)CCNCc1ccc(-c2ccc3ncnc(Nc4ccc(OCc5cccc(F)c5)c(Cl)c4)c3c2)o1`, the activity change, negative = inhibition is -64.5% (inactive) and -82.3% (active). As to `O=C1NCCc2[nH]c(-c3ccncc3)cc21`, the activity change, negative = inhibition was -75.8% (active).

Turning to `NC(=NCCCCCCN=C(N)/N=C(\N)Nc1ccc(Cl)cc1)/N=C(\N)Nc1ccc(Cl)cc1`, the activity change, negative = inhibition is -58% (inactive). As to `COc1ccc(C2CC(c3c(O)cc(C)oc3=O)=NCCS2)c(OC)c1` (configuration not stated), the activity change, negative = inhibition is 10.3% (inactive). Next, `C(=N\NC1=NCCN1)/c1c2ccccc2c(/C=N/NC2=NCCN2)c2ccccc12`: -58.3% (inactive). Next, `COc1cc2c(cc1-c1c(C)noc1C)ncc1[nH]c(=O)n([C@H](C)c3ccccn3)c12`: -91.9% (active); `O=C1Cc2cc(Cl)ccc2N1`: 8.1% (inactive).

Take `CCCCC[C@H](O)/C=C/C=C\C/C=C\C/C=C\CCCC(=O)O`: the activity change, negative = inhibition is -37.7% (inactive). Take `N[C@@H]1c2cccnc2[C@H](OC(=O)N2CCC(n3c(=O)[nH]c4ncccc43)CC2)CC[C@H]1c1cccc(F)c1F`: the activity change, negative = inhibition was -1.69% (inactive). Consider `COc1ccc2cc1Oc1ccc(cc1)C[C@H]1c3c(cc4c(c3Oc3cc5c(cc3OC)CCN(C)[C@@H]5C2)OCO4)CCN1C`, for which the activity change, negative = inhibition is 12.1% (inactive) and -4.88% (inactive). Consider `COc1cc([C@@H]2c3cc4c(cc3[C@@H](O[C@@H]3O[C@@H]5CO[C@@H](c6cccs6)O[C@H]5[C@H](O)[C@H]3O)[C@H]3COC(=O)[C@H]23)OCO4)cc(OC)c1O`, for which the activity change, negative = inhibition is -72.9% (active). For the molecule `COc1ccc(-c2coc3cc(O)ccc3c2=O)c(O)c1O`, the activity change, negative = inhibition is 2.93% (inactive).

For `CC(C)C[C@@H](C(=O)N[C@H](C(=O)OC1CCCC1)c1ccccc1)[C@H](O)C(=O)NO`, the activity change, negative = inhibition was -91.3% (active). Next, `CCCN(CCC)CC1CCCCN1CCNC(=O)N1c2ccccc2C(=O)Nc2cccnc21` (configuration not stated): 3.45% (inactive); `C[N@+]12CCCC[C@@H]1CCC(=C(c1cccs1)c1cccs1)C2`: 13.6% (inactive).

Turning to `O=C(Nc1ccc(Cl)cc1)Nc1ccc(Cl)c(C(F)(F)F)c1`, the activity change, negative = inhibition is -76.9% (active). With `C=CC(=O)Nc1ccc2ncnc(Nc3ccc(OCc4cccc(F)c4)c(Cl)c3)c2c1`, the activity change, negative = inhibition was -52.5% (inactive). Take `CC(=O)OCC(=O)[C@@]1(O)CCC2C3CCC4=CC(=O)C=C[C@]4(C)[C@@]3(F)[C@@H](O)C[C@@]21C` (some centres not stated): the activity change, negative = inhibition is -18.2% (inactive). Turning to `CC(C)C[C@H](NC(=O)[C@@H](Cc1c[nH]c2ccccc12)NC(=O)[C@H](Cc1ccc(O)cc1)NC(=O)[C@H](CO)NC(=O)[C@H](Cc1c[nH]c2ccccc12)NC(=O)[C@H](Cc1cnc[nH]1)NC(=O)[C@@H]1CCC(=O)N1)C(=O)N[C@@H](CCCN=C(N)N)C(=O)N1CCC[C@H]1C(=O)NCC(N)=O`, the activity change, negative = inhibition was -22.2% (inactive). Next, `CN1CC(=O)N/C1=N/C(=O)Nc1cccc(Cl)c1`: 32.6% (inactive) and 26.4% (inactive); `Cn1ccc2cc3c(cc21)CCN3C(=O)Nc1cccnc1`: 104% (inactive) and 4.22% (inactive); `Cc1cnc(CNC(=O)c2c(=O)c3ccc(N4CCCN(C)CC4)nc3n3c2sc2ccccc23)cn1`: -82.2% (active).

On to `C[C@H](NC(=O)c1sccc1OCc1ccc(Cl)cc1)c1ccccc1`, for which the activity change, negative = inhibition is 28.7% (inactive). Next, `CCOC(=O)c1cnc[nH]1`: 7.3% (inactive).

Turning to `O=C(CCc1ccc(O)cc1)c1c(O)cc(O)cc1O[C@@H]1O[C@H](CO)[C@@H](O)[C@H](O)[C@@H]1O`, the activity change, negative = inhibition was 6% (inactive). `c1ccc(COCCCc2cnc[nH]2)cc1`: the activity change, negative = inhibition is -41.7% (inactive) and 17.9% (inactive). Take `CCC(=O)NC1CCc2cccc(OC)c2C1` (configuration not stated): the activity change, negative = inhibition is 4.71% (inactive) and 6.93% (inactive). Next, `CNC(=O)c1ccccc1Nc1nc(Nc2ccc(N3CCOCC3)cc2OC)ncc1Cl`: -73.7% (active) and -87.3% (active).
